± gives the standard deviation.
What was measured:
Conditions in all cases: modulator concentration 10 µM
[1] = test system: RAW-Dual (murine macrophage reporter line); experiment: NF-kB reporter (SEAP) activity fold change vs agonist alone; higher = enhanced NF-kB activity
How it was run: (§1)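 RAW-Dual murine macrophage reporter cells were seeded at 50 000 per well in 384-well plates and pre-incubated 1 hour at 37 °C with compound pin-transferred to 10 μM final. After 1 hour, a PRR agonist was added and cells incubated overnight. Supernatant NF-κB (SEAP, QUANTI-Blue, 620 nm absorbance) and IRF (Lucia luciferase, QUANTI-Luc, luminescence) signals were divided by the mean agonist-only control on the same plate to give fold change. Two replicate plates were averaged, with errors by propagation.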

[2] = test system: RAW-Dual (murine macrophage reporter line); experiment: IRF reporter (Lucia luciferase) activity fold change vs agonist alone; higher = enhanced IRF activity
How it was run: as §1

[3] = test system: RAW-Dual (murine macrophage reporter line); experiment: viability score (confluency relative to resting cells, overnight) (fraction); higher = more viable, active = viable (0.7 or more)
How it was run: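 Two confluency masks, generated with IncuCyte software over all imaged wells, were applied to IncuCyte images of RAW-Dual macrophages. The cells, in 384-well plates, had been exposed overnight to 10 μM final compound. The viability score is confluency as a fraction of resting cells, and a compound met the cutoff only with both masks above 70% of resting cells.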

[4] = agonist: CpG ODN 1826 0.5 ug/mL

Compound	NF-kB reporter [1, 4]	NF-kB reporter ([1]; agonist: LPS 0.1 ug/mL)	NF-kB reporter ([1]; agonist: MPLA […])	IRF reporter ([2]; agonist: 3'3'-cGAMP 10 ug/mL)	IRF reporter ([2]; agonist: LPS 0.1 ug/mL)	IRF reporter ([2]; agonist: MPLA […])	viability score [3]
C=CCNC(=O)COc1ccccc1C	0.782 ± 0.073	0.887 ± 0.042	0.985 ± 0.086	1.05 ± 0.048	1.36 ± 0.082	1.48 ± 0.16	1 (active)
CCC(C)n1ncn(-c2ccc(N3CCN(c4ccc(OC[C@H]5CO[C@](Cn6cncn6)(c6ccc(Cl)cc6Cl)O5)cc4)CC3)cc2)c1=O (some centres not stated)	1.57 ± 0.47	1.04 ± 0.057	1.1 ± 0.089	0.921 ± 0.044	1.2 ± 0.14	1.32 ± 0.13	0.994 (active)
CCC1(C)CC(CCN)(c2ccc(C)cc2)CCO1 (configuration not stated)	0.826 ± 0.053	1.02 ± 0.08	0.992 ± 0.047	0.822 ± 0.048	0.904 ± 0.06	0.843 ± 0.083	0.962 (active)
COc1ccc(S(=O)(=O)NC(C)C)c2ccccc12	0.904 ± 0.09	0.942 ± 0.084	1.06 ± 0.06	0.999 ± 0.074	1.01 ± 0.13	1.08 ± 0.39	0.951 (active)
COc1ccccc1OCC(O)COC(N)=O (configuration not stated)	1.56 ± 0.26	1.28 ± 0.17	0.938 ± 0.058	0.93 ± 0.041	1.49 ± 0.15	1.21 ± 0.12	0.985 (active)
OCC1OC(Oc2ccc(O)cc2)C(O)C(O)C1O (configuration not stated)	1.23 ± 0.3	0.965 ± 0.069	1.02 ± 0.08	0.891 ± 0.049	1.14 ± 0.2	1.2 ± 0.11	1 (active)
COc1cc(C2Oc3cc(C4Oc5cc(O)cc(O)c5C(=O)C4O)ccc3OC2CO)ccc1O (configuration not stated)	1.11 ± 0.083	1.07 ± 0.057	1.13 ± 0.029	0.988 ± 0.082	0.93 ± 0.17	1 ± 0.17	0.981 (active)
CCOC(=O)c1ccc(N)cc1.Cl	0.872 ± 0.12	1.03 ± 0.12	0.997 ± 0.056	0.819 ± 0.036	1.25 ± 0.1	0.977 ± 0.13	0.996 (active)
Cc1cccc(C(C)C)c1NC(=O)c1ccccc1Br	0.951 ± 0.16	0.956 ± 0.085	0.953 ± 0.074	0.988 ± 0.044	1.28 ± 0.23	1.14 ± 0.12	0.971 (active)
CCOC(=O)c1ccccc1NC(=O)CN(c1cc(Cl)ccc1OC)S(C)(=O)=O	1.02 ± 0.15	1.09 ± 0.067	0.897 ± 0.054	1.02 ± 0.029	1.38 ± 0.2	1.14 ± 0.14	1.01 (active)
Nc1c2c(nc3ccccc13)CCCC2 [Prestw-329]	0.919 ± 0.075	0.967 ± 0.084	1.24 ± 0.11	1 ± 0.057	1.55 ± 0.12	1.66 ± 0.14	1 (active)
CCOc1ccccc1OCCCCOc1cccc(C)c1C	0.984 ± 0.1	1.03 ± 0.11	0.982 ± 0.061	1 ± 0.14	1.08 ± 0.13	1.1 ± 0.27	1 (active)
Cl.O=C(c1ccc(OCCN2CCCCC2)cc1)c1c(-c2ccc(O)cc2)sc2cc(O)ccc12	0.106 ± 0.015	1.14 ± 0.27	2.12 ± 0.12	0.55 ± 0.023	0.901 ± 0.24	1.5 ± 0.18	0.254 (inactive)
COc1cc(C=NN2C(=O)c3cccc4cccc(c34)C2=O)cc(Br)c1OC	1.02 ± 0.08	1.12 ± 0.062	0.967 ± 0.062	1.01 ± 0.032	1.51 ± 0.29	1.13 ± 0.17	1.01 (active)
COc1cc2c(cc1OC)C(=S)NC1(CCCC1)C2	0.886 ± 0.33	0.985 ± 0.12	0.941 ± 0.1	0.962 ± 0.04	1.04 ± 0.16	1.28 ± 0.23	0.596 (inactive)
COCCNc1nc(SCC(=O)Nc2cccc(C(F)(F)F)c2)nc2ccccc12	0.268 ± 0.022	0.549 ± 0.051	0.528 ± 0.043	0.601 ± 0.035	1.29 ± 0.28	1.42 ± 0.46	0.956 (active)
CCCCCCCC(=O)N[C@H](CN1CCCC1)[C@H](O)c1ccc2c(c1)OCCO2	0.989 ± 0.097	1.03 ± 0.067	1.21 ± 0.026	0.853 ± 0.047	1.03 ± 0.15	1.2 ± 0.11	0.968 (active)
Cc1ccc(C(CNC(=O)Cc2cccc3ccccc23)N(C)C)cc1 (configuration not stated)	0.647 ± 0.033	1.13 ± 0.094	1.06 ± 0.048	0.899 ± 0.045	1.03 ± 0.12	1.23 ± 0.27	0.738 (active)
CC#CCn1c(N2CCC[C@@H](N)C2)nc2c1c(=O)n(Cc1nc(C)c3ccccc3n1)c(=O)n2C	1.05 ± 0.14	1.13 ± 0.22	1.02 ± 0.064	0.944 ± 0.035	1.34 ± 0.38	1.14 ± 0.16	1.01 (active)
OCCN(CCO)c1nc(N2CCCCC2)c2nc(N(CCO)CCO)nc(N3CCCCC3)c2n1	1.58 ± 0.22	1.39 ± 0.35	1.06 ± 0.07	0.502 ± 0.022	1.18 ± 0.18	1.28 ± 0.17	0.984 (active)
COc1cc(C=Nc2ccc(-c3ccc(N=Cc4cc(OC)c(OC)cc4[N+](=O)[O-])cc3)cc2)c([N+](=O)[O-])cc1OC	0.742 ± 0.19	1.02 ± 0.065	1.02 ± 0.1	0.769 ± 0.1	1.03 ± 0.084	1.01 ± 0.41	1.01 (active)
O=C(/C=C/C=C/c1ccc2c(c1)OCO2)N1CCCCC1	0.974 ± 0.093	1 ± 0.097	1.17 ± 0.062	0.842 ± 0.052	1.04 ± 0.16	1.07 ± 0.26	1.03 (active)
COc1ccc(-c2oc3ccc(OC)cc3c2C(=O)Nc2ccccc2C)cc1	0.917 ± 0.047	1.17 ± 0.092	0.959 ± 0.073	1 ± 0.055	1.1 ± 0.073	1.12 ± 0.11	1 (active)
O=C(O)c1cc2ccccc2[nH]1	1.02 ± 0.087	0.963 ± 0.08	1.02 ± 0.024	1.02 ± 0.071	0.975 ± 0.14	0.889 ± 0.23	1 (active)
COc1ccc(C=C(NC(=O)c2cc(OC)c(OC)c(OC)c2)C(=O)NC(C(=O)O)C(C)C)c(OC)c1 (configuration not stated)	1.01 ± 0.091	0.985 ± 0.055	0.934 ± 0.11	0.908 ± 0.031	1.23 ± 0.18	1.04 ± 0.29	1.02 (active)
CCCC1=NN2C(=N)C(=Cc3cccc(OCc4ccccc4F)c3)C(=O)N=C2S1	0.983 ± 0.12	0.999 ± 0.1	0.972 ± 0.061	0.964 ± 0.064	1.6 ± 0.16	1.17 ± 0.097	1.01 (active)
